# Records with an inconclusive call do not appear. Activity calls are given as the source filed them. Calls follow the shape of the dose curve; as a rule, active = well fitted cell-killing curve with a large enough effect in the repeat runs; inconclusive = weak or mixed curves, or effect the other way; inactive = flat fitted curve, though single readings scatter.
# Assay: qHTS assay to identify small molecule agonists of the androgen receptor (AR) signaling pathway in the presence of an antagonist - cell viability counter screen (AID 1259379); also: nearly all actives have a fitted effect of over 25% in size
# Settings: MDA-kb2 viability, CellTiter-Fluor, 16 h; series mostly up to 92.4 µM; activity change, negative = cytotoxicity: at the top concentration
# Text: National Center for Advancing Translational Sciences [NCATS]
# NIH Chemical Genomics Center [NCGC]
# U.S. Environmental Protection Agency [EPA]
# National Institutes of Environmental Health Sciences [NIEHS]
# National Toxicology Program [NTP]
# U.S. Food and Drug Administration [FDA]
# Androgen receptor (AR) is an important member of nuclear receptor family. Its signaling plays a critical role in AR-dependent prostate cancer and other androgen related diseases. Considerable attention has been given in the past decades to develop methods to study and screen for the environmental chemicals that have the potential to interfere with metabolic homeostasis, reproduction, developmental and behavioral functions. Therefore AR binding assay for screening against androgen agonists and antagonists can be used to identify potential endocrine disruptors.
# MDA-kb2 cells (from ATCC, deposited by Wilson et al.) are human breast carcinoma cells that were stably transfected with a luciferase reporter gene under control of the MMTV promoter that contains response elements for both androgen receptor (AR) and glucocorticoid receptor (GR). This particular screening for measuring luciferase reporter gene activity using MDA-kb2 cells against Tox21 10K library compounds is a confirmation study on agonist mode screening in the presence of AR-antagonist compound (Nilutamide) at 3.0uM final concentration. The cytotoxicity of the compounds was tested in parallel by measuring the cell viability using CellTiter-Fluor assay system (Promega, Madison, WI) in the same wells.
# Tox21 Assay Protocol Summary:
# MDA-kb2 cells (cells cultured without CO2) were dispensed at 3,000 cells/well in 4uL of culture medium into white wall/solid-bottom 1536-well plates (Corning Life Sciences, Corning, NY) using a Multidrop Combi (Thermo Fisher Scientific Inc., Waltham, MA) dispenser. The assay plates were incubated at 37C and 0% CO2 for 5hr. One uL of 3.0uM (final concentration) Nilutamide or assay buffer was added using two separate tips of Flying Reagent Dispenser (FRD, Aurora Discovery, San Diego, CA). Then 23nL of compounds dissolved in DMSO at 15 concentrations and positive controls were transferred to the assay plates using a Pintool station (Wako, San Diego, CA). The assay plates were incubated at 37C and 0% CO2 for 16 hr. After 15hr incubation at 37C, 1uL/well CellTiter-Fluor reagent (Promega Corporation) was added to each well of the assay plates using FRD. After 1hr incubation at 37C and 0% CO2, the fluorescence signal was measured using a ViewLux plate reader (PerkinElmer, Shelton, CT).
# % is scaled to controls: 0 for no effect and ±100 for the full control effect; potency is read from the fitted curve at half-maximal effect.
Compound,"activity change, negative = cytotoxicity",Potency
CC(C)=CCC[C@H](C)CCO,1.06% (inactive),–
Cc1cccc(C)c1NC(=O)CN1CCCC1,-2.89% [at 42.5 µM] (inactive),–
CCCCCCC/C=C/C=O,4.58% (inactive),–
CCCc1nc(C)c2c(=O)[nH]c(-c3cc(S(=O)(=O)N4CCN(CC)CC4)ccc3OCC)nn12,-4.8% [at 42.5 µM] (inactive),–
CCn1nc(Cc2ccccc2)cc1C1CCN(C[C@H]2C[C@H](N(C)[C@@H](C(=O)O)C(C)C)C[C@@H]2c2cccc(F)c2)CC1,-0.516% (inactive),–
O=S(=O)(O)c1cc(Cl)c(Cl)cc1Cl,0.198% (inactive),–
CCCOC(C)=O,-3.16% (inactive),–
CCC[Si](OC)(OC)OC,0.932% (inactive),–
NC(=O)c1cc[n+](CC2=C(C(=O)[O-])N3C(=O)[C@@H](NC(=O)Cc4cccs4)[C@H]3SC2)cc1,-1.94% [at 42.5 µM] (inactive),–
OCCOc1cccc(OCCO)c1,-2.47% (inactive),–
O=C(O)CNc1ccccc1,2.27% (inactive),–
CC(Cc1ccccc1)(NC(=O)CN)c1ccccc1 (stereo not given),0.909% [at 42.5 µM] (inactive),–
COC=O,0.257% [at 8.39 µM] (inactive),–
COC(=O)C(C)(C)C,-0.977% (inactive),–
CCCC1CCOC(C)S1 (stereo not given),1.41% (inactive),–
CCCCCCCCCC(C)C=O (stereo not given),0.754% (inactive),–
CC(=O)Nc1ccn(C2COC(COC(=O)c3ccccc3)O2)c(=O)n1 (stereo not given),2.2% [at 42.5 µM] (inactive),–
CCCCOC(=O)C(C)Oc1ccc(Oc2ccc(C(F)(F)F)cn2)cc1 (stereo not given),2.27% (inactive),–
CCCCOC(=O)CC#N,0.478% (inactive),–
CCOCCn1c(N2CCCN(C)CC2)nc2ccccc21,-0.0015% [at 42.5 µM] (inactive),–

Compound,"activity change, negative = cytotoxicity",Potency
O=c1[nH]nc(-c2ccc([N+](=O)[O-])o2)o1,–,54.5 µM (active)
CC(C)=CCCC(C)C=O (stereo not given),1.28% (inactive),–
CS(C)=O,-0.761% (inactive),–
O=C(O)c1ccc2cc(O)ccc2c1,3.31% (inactive),–
Cc1nc(C)c(C)nc1C,-4.06% (inactive),–
O=c1[nH][nH]c2ccccc12,-9.88% (inactive),–
O=Cc1ccc([N+](=O)[O-])cc1,1% (inactive),–
O=C1c2ccccc2C(=O)C1c1ccc2cc(S(=O)(=O)O)cc(S(=O)(=O)O)c2n1,–,29.5 µM (active)
CCN(CC)CC(=O)OCC(=O)[C@@]1(O)CC[C@H]2[C@@H]3CCC4=CC(=O)CC[C@]4(C)[C@H]3[C@@H](O)C[C@@]21C,2.31% [at 42.5 µM] (inactive),–
CC1(C)[C@@H]2CC[C@]3(C2)[C@@H]1C(=O)CCC3(C)C,0.122% (inactive),–
CC[C@H](NC(C)C)[C@H](O)c1ccc(O)c2[nH]c(=O)ccc12,0.428% [at 42.5 µM] (inactive),–
O=[N+]([O-])c1ccc(Cl)cc1Cl,3.83% (inactive),–
Cc1c(N=C=O)cccc1N=C=O,-0.34% (inactive),–
Clc1cccc(C(c2ccc3nc[nH]c3c2)n2ccnc2)c1 (stereo not given),2.53% [at 42.5 µM] (inactive),–
CC(C)C/C=C(\C=O)c1ccccc1,-2.06% (inactive),–
CCCCCCCCCCCC(=O)OCC,2.09% (inactive),–
CC(C)(C)N,2.89% (inactive),–
CCC(C)C1N=C(C)C(C)S1 (stereo not given),2.91% (inactive),–
C[C@]12CCC(=O)C=C1[C@@H]1C[C@@H]1[C@H]1[C@@H]3[C@@H]4C[C@@H]4[C@@]4(CCC(=O)O4)[C@@]3(C)CC[C@@H]12,-3.65% [at 42.5 µM] (inactive),–
SCCOCCOCCS,4.97% (inactive),–

# Source: PubChem BioAssay (Tox21)
